Reference: PubChem BioAssay (EPA / NIEHS)
Several values for one entry are separate records, joined by “and”; a condition that tells them apart may be missing. Equal entries are not always repeated. Activity calls are given as the source filed them. Rule for the calls: active = hit-call score of the fitted dose curve at least 0.9, where 1 is the maximum; inactive = score below 0.9.

Read-out: Interleukin-6 (IL6), IL6 (gene 3569)
Test: BSK_CASM3C_IL6: BioMAP Diversity Plus: CASM3C Assay for Interleukin-6 (IL6) Biomarker Activity for (AID 2283040)
Details: primary human coronary artery smooth muscle cells; actives raise or lower the signal

outcome, inactive:
O=P(O)(O)CCC(F)(F)C(F)(F)C(F)(F)C(F)(F)C(F)(F)C(F)(F)C(F)(F)C(F)(F)F, CCC(C)c1ccccc1O (configuration not stated), O=C(O)C(F)(F)OC(F)(F)C(F)(F)OC(F)(F)C(F)(F)OC(F)(F)C(F)(F)C(F)(F)C(F)(F)F, CCCCCCCCCCCCCCC, O=C1NS(=O)(=O)c2ccccc21, C[C@]12CC[C@@H]3c4ccc(O)cc4CC[C@H]3[C@@H]1C[C@@H](O)[C@@H]2O, CCOC(=O)CN[C@@H](C(=O)N1CC[C@H]1C(=O)NCc1ccc(/C(N)=N/O)cc1)C1CCCCC1, Clc1ccc(Nc2nnc(Cc3ccncc3)c3ccccc23)cc1, Cc1cccc2c1ccc1ccccc12, CC(C)(C)c1ccc(O)c(O)c1, O=P(O)(O)CCC(F)(F)C(F)(F)C(F)(F)C(F)(F)C(F)(F)C(F)(F)F, O=S(=O)(O)C(F)(F)C(F)(F)C(F)(F)C(F)(F)C(F)(F)C(F)(F)C(F)(F)C(F)(F)C(F)(F)C(F)(F)F, O=C(NO)c1ccccc1, O=C(c1ccccc1)c1ccccc1, OCC(F)(F)C(F)(F)C(F)(F)C(F)(F)C(F)(F)C(F)(F)C(F)(F)C(F)(F)C(F)(F)C(F)(F)C(F)(F)F, Cc1[nH]nc2c1N=C(c1ccccc1Cl)c1cc([N+](=O)[O-])ccc1N2, O=C(NCc1ncc(C(F)(F)F)cc1Cl)c1c(Cl)cccc1Cl, C=CC(C)(CCC=C(C)C)OC(C)=O (configuration not stated), O=C(O)CCC(F)(F)C(F)(F)C(F)(F)C(F)(F)C(F)(F)C(F)(F)F, Oc1ccc(Cc2ccccc2O)cc1, CCCCC=O, CN(CCO)S(=O)(=O)C(F)(F)C(F)(F)C(F)(F)C(F)(F)C(F)(F)C(F)(F)C(F)(F)C(F)(F)F, COCN(COC)c1nc(N(COC)COC)nc(N(COC)COC)n1, O=C1c2ccc(O)c(O)c2C(=O)c2c(O)ccc(O)c21, OCCN1CN(CCO)CN(CCO)C1, O=C(O)CCC(F)(F)C(F)(F)C(F)(F)C(F)(F)C(F)(F)F, CN(Cc1cnc2nc(N)nc(N)c2n1)c1ccc(C(=O)N[C@@H](CCC(=O)O)C(=O)O)cc1, CS(=O)(=O)c1ccc([C@@H](CC2CCCC2)C(=O)Nc2cnccn2)cc1Cl, CC1=NN(c2ccccc2)C(=O)C1

AC50, active:
CCCCC(CC)C(=O)OCCOCCOCCOCCOC(=O)C(CC)CCCC (configuration not stated) 11.3 µM, CN(C)c1ccc(C(=C2C=CC(=[N+](C)C)C=C2)c2ccccc2)cc1 0.103 µM, CC[N+](CC)(CC)Cc1ccccc1 0.0875 µM, O=C1OC2(c3ccccc31)c1cc(I)c(O)c(I)c1Oc1c2cc(I)c(O)c1I 0.9 µM, N=C(N)c1ccc(OCCCCCOc2ccc(C(=N)N)cc2)cc1 20.7 µM, CCCCCCCCCCCCCCCCCC[N+](C)(C)Cc1ccccc1 4.87 µM, CCCCc1oc2ccccc2c1C(=O)c1cc(I)c(OCCN(CC)CC)c(I)c1 27.8 µM, O=C(CC(=O)C(F)(F)C(F)(F)C(F)(F)F)c1cccs1 38.1 µM and 20.8 µM
